According to PubChem BioAssay:
Calls of active or inactive are those of the source. Unless noted, no rule for the calls is given here.

Columns and labels:
[1] = sensitizers of A549 cells to miR-34 induction, primary screen, imaging, A549 dox-inducible miR-34, nuclei and caspase counts (AID 1347080;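 active = compounds whose cell count with miR-34 switched on is under 0.7 times the count with it off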); conditions: A549 miR-34 inducible, Hoechst nuclei count, 48 h
[2] = phospholipid biosynthesis inhibitors in animal cells, primary screen, cell-based, LOPAC library, screen 4 (AID 1347384); conditions: phospholipid biosynthesis inhibition screen, at 10 µM
[3] = viability rescue of complex I mutant cybrids, primary screen, cell-based, galactose medium, ATP luminescence (AID 1645843;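 active = z-score of at least 1.8 in each of two replicates, scored against plate mean and spread of sample wells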;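 also: positive z means more ATP and so rescue of galactose-driven cybrid death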); conditions: complex I mutant cybrid cells, 72 h, stronger effect = higher value
[4] = hESC survival regulators, cell-based (AID 493140); conditions: human embryonic stem cell survival screen; stronger effect = higher value;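 also: cells exposed to compounds for four days before counting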
[5] = inhibitors of Cryptococcus chitosan production, flow cytometry, Cibacron Brilliant Red staining (AID 1347148); conditions: Cryptococcus neoformans chitosan, stronger effect = lower value; at 10 µM unless noted;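 also: compound exposure lasted three days at 37 degrees C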
[6] = test system: Hepatitis C virus NS3 helicase; test: HCV NS3 helicase inhibitors, primary screen, biochemical, fluorescence polarization, LOPAC1280 library (AID 687035; in the data active = inhibition above about 37%); conditions: Purified HCV NS3 helicase, Cy5-dT15 ssDNA binding fluorescence polarization; stronger effect = higher value; concentration not given here
[7] = Cy5 fluorescence quenching or enhancement artefacts, artefact control for HCV NS3 helicase inhibitor project, biochemical, LOPAC1280 (AID 687037); conditions: Cy5-DNA-NS3h complex fluorescence interference counterscreen
[8] = survival rescue of mitochondrial mutant cells in low glucose, primary screen, MELAS cybrids, Rieske KO mouse fibroblasts, CellTiter-Glo (AID 1508586;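 active = mean z-score across replicates of 1.96 or higher in either the MELAS or the Rieske mutant cell line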;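 also: z relative to plate mean and SD of compound and empty wells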)
[9] = modifiers of HSF1 nuclear foci, imaging, Selleck Cancer Library (AID 1347162; in the data active = plate-normalised HSF1 focus index below about 0.46); conditions: human cells, at 10 µM; SSMD: measured here: HSF1 foci SSMD mean; cell count: measured here: cell number; plate-normalised HSF1 focus index: stronger effect = lower value
[10] = circadian clock period modulators, cell-based, LOPAC library, luminescence reporter (AID 2774); conditions: circadian reporter cells, at 7 µM, actives lie on both sides;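 also: values are relative to mean of DMSO wells on each plate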
[11] = liver-stage malaria parasite growth inhibition, primary screen, cell-based, HepG2, luciferase luminescence, HepG2 viability (AID 624349; in the data active = parasite load remaining mostly below about 12%, no sharp cut-off; inactive = mostly above about 10%;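 also: 100% = mean of DMSO negative control wells on the same plate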); conditions: P. berghei liver stage in HepG2, luciferase luminescence, concentration not given here; parasite load remaining: stronger effect = lower value; viability: measured here: HepG2 viability without parasites
[12] = molecular target: Mitogen-activated protein kinase 7 (Homo sapiens) (UniProt Q13164); test: ERK5 transactivation activators in reporter cells, primary screen, cell-based, HTS (AID 1508626;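 active = luciferase signal above three times the same-plate solvent-only control wells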;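 also: luciferase driven by Gal4-ERK5 fusion binding five Gal4 sites before minimal TATA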); conditions: HeLa Gal4-ERK5 transactivation, 18 h, at 5 µM, stronger effect = higher value
Chain of Mitogen-activated protein kinase 7 (Homo sapiens) (Q13164 whole entry, looked up, the tested form may be a part): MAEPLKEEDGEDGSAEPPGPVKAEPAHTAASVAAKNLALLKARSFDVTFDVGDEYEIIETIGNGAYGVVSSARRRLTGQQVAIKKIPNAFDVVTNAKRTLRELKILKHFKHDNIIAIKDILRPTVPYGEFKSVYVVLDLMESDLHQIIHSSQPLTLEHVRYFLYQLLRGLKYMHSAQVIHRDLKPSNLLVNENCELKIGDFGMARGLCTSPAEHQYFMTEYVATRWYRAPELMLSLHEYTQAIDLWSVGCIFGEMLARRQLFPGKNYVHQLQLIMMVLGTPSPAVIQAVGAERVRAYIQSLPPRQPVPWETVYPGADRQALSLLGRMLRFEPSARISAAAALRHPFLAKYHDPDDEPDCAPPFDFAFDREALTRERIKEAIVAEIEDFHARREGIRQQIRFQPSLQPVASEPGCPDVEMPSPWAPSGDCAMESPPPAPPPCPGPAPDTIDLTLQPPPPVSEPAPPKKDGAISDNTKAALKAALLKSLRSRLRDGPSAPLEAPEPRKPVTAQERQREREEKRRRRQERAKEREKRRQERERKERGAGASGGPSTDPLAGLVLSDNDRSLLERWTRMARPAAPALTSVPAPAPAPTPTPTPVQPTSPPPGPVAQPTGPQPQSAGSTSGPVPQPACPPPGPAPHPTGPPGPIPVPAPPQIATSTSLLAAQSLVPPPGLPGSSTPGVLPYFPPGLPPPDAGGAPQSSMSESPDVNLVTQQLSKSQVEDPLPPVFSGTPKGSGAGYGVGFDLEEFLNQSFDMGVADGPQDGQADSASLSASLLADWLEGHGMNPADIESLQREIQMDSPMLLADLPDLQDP

[13] = molecular target: NAD(+) hydrolase SARM1 (Homo sapiens) (UniProt Q6SZW1); test: SARM1 TIR NADase inhibitors, cell lysate, NAD-Glo luminescence (AID 1508614;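 active = compound whose remaining NAD level is above about 45 nM, limit read from the data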;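 also: higher remaining NAD means stronger inhibition of SARM1 NADase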); conditions: SAM-TIR HEK293T lysate NADase, at 1 µM, stronger effect = higher value
Chain of NAD(+) hydrolase SARM1 (Homo sapiens) (Q6SZW1 whole entry, looked up): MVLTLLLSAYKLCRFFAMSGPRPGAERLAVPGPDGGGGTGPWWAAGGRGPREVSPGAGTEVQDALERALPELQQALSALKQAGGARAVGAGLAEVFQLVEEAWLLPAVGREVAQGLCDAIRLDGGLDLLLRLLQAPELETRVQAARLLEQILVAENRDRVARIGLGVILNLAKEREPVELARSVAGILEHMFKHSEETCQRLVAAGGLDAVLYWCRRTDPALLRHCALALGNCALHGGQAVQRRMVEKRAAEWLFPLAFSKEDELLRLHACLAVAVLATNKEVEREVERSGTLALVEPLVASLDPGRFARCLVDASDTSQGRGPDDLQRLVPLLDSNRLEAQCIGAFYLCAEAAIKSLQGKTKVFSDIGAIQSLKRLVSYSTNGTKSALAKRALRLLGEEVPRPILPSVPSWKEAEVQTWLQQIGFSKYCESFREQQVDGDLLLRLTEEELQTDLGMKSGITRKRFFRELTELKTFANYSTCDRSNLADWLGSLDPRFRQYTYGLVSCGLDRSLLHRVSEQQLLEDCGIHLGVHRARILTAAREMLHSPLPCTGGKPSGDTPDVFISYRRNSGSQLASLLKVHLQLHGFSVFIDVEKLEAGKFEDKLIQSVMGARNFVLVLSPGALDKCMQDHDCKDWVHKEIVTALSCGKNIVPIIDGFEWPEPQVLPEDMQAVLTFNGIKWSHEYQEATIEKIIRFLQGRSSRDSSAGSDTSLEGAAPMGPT

[14] = stronger effect = lower value, cell number ratio, induced over uninduced
[15] = measured here: relative caspase fold change +Dox/-Dox
[16] = measured here: total cells with miR-34 induction, stronger effect = lower value
[17] = measured here: total cells without miR-34 induction
[18] = MELAS cybrid survival, CellTiter-Glo 48 h, stronger effect = higher value
[19] = Rieske KO mouse fibroblast survival, CellTiter-Glo 72 h

O=C(CCc1ccncc1)NNC(=O)N1Cc2ccccc2Oc2ccc(Cl)cc21
fold change [1, 14]: 1.04 (inactive)
fold change [1, 15]: 1.18
cell count [1, 16]: 8820
cell count [1, 17]: 8460
outcome [2]: inactive
z-score [3]: -0.355 (inactive)

Fc1ccc2[nH]c(CN3CCN(c4ccccn4)CC3)cc2c1
fold change [1, 14]: 0.975 (inactive)
fold change [1, 15]: 1.18
cell count [1, 16]: 8710
cell count [1, 17]: 8930
outcome [2]: inactive
z-score [3]: -1.13 (inactive)

CCCCC/C=C\C/C=C\C/C=C\CC1OC1CCCC(=O)O (configuration not stated)
survival [4]: 114 (inactive)
fold change [1, 14]: 0.939 (inactive)
fold change [1, 15]: 1.34
cell count [1, 16]: 5900
cell count [1, 17]: 6280
fold fluorescence [5]: 4.93 [at 1 µM] (inactive)

CCCCC[C@H](O)C/C=C1/C(=O)C=C[C@@H]1C/C=C\CCCC(=O)O
survival [4]: 95.5 (inactive)
fold change [1, 14]: 0.887 (inactive)
fold change [1, 15]: 0.855
cell count [1, 16]: 5300
cell count [1, 17]: 5980
fold fluorescence [5]: 4.79 (inactive)

CCCCC/C=C\C/C=C\CCCCCCCC(=O)NCC(=O)O
survival [4]: 52.3 (inactive)
fold change [1, 14]: 0.95 (inactive)
fold change [1, 15]: 1.28
cell count [1, 16]: 6210
cell count [1, 17]: 6540
fold fluorescence [5]: 3.7 (inactive)

Nc1ccn(C2O[C@H](CO)[C@@H](O)C2(F)F)c(=O)n1 (some centres not stated)
fold change [1, 14]: 1.18 (inactive)
fold change [1, 15]: 1.01
cell count [1, 16]: 1960
cell count [1, 17]: 1660
outcome [2]: inactive
z-score [3]: -1.32 (inactive)

O=C1Nc2ccc(I)cc2C1=Cc1cc(Br)c(O)c(Br)c1
inhibition [6]: -1% (inactive)
fluorescence ratio (interference) [7]: 1 (inactive)
fold change [1, 14]: 1.04 (inactive)
fold change [1, 15]: 0.568
cell count [1, 16]: 7930
cell count [1, 17]: 7600
outcome [2]: inactive
z-score [8, 18]: -0.141 (inactive)
z-score [8, 19]: -0.283

Nc1nc2ccc(Cl)cc2n2c(-c3ccccc3)nnc12
fold change [1, 14]: 1.08 (inactive)
fold change [1, 15]: 0.972
cell count [1, 16]: 11200
cell count [1, 17]: 10300
outcome [2]: inactive
z-score [3]: 1.13 (inactive)

CCCCCCCCCCCCCCCCCCN(CCCCCCCCCCCCCCCCCC)CCCN(CCO)CCO
fold change [1, 14]: 0.981 (inactive)
fold change [1, 15]: 1.42
cell count [1, 16]: 10100
cell count [1, 17]: 10300
outcome [2]: inactive
z-score [3]: 0.39 (inactive)

CC[C@H]1OC(=O)[C@H](C)[C@@H](O[C@H]2C[C@@](C)(OC)[C@@H](O)[C@H](C)O2)[C@H](C)[C@@H](O[C@@H]2O[C@H](C)C[C@H](NC)[C@H]2O)[C@](C)(O)C[C@@H](C)CN(C)[C@H](C)[C@@H](O)[C@]1(C)O
fold change [1, 14]: 1.02 (inactive)
fold change [1, 15]: 1.41
cell count [1, 16]: 10700
cell count [1, 17]: 10400
outcome [2]: inactive
z-score [3]: 0.37 (inactive)

C=CC(=O)N1CCCC(n2nc(-c3ccc(Oc4ccccc4)cc3)c3c(N)ncnc32)C1 (configuration not stated)
fold change [1, 14]: 0.863 (inactive)
fold change [1, 15]: 0.762
cell count [1, 16]: 7670
cell count [1, 17]: 8890
SSMD [9]: 2.74
cell count [9]: 7290
plate-normalised HSF1 focus index [9]: 1.17 (inactive)
z-score [8, 18]: -0.153 (inactive)
z-score [8, 19]: -0.517

Nc1ncnc2c1c(-c1ccc(Oc3ccccc3)cc1)cn2C1CCCC1
period change [10]: 0.07 h (inactive)
parasite load remaining [11]: 28.7% (inactive)
viability [11]: 78.8%
inhibition [6]: 2% (inactive)
fluorescence ratio (interference) [7]: 1 (inactive)
fold change [1, 14]: 1.28 (inactive)
fold change [1, 15]: 0.999
cell count [1, 16]: 4440
cell count [1, 17]: 3470
SSMD [9]: -0.154
cell count [9]: 6750
plate-normalised HSF1 focus index [9]: 0.99 (inactive)
outcome [2]: inactive
z-score [3]: -1.02 (inactive)

CCCCS(=N)(=O)CC[C@H](N)C(=O)O (some centres not stated)
period change [10]: -0.045 h (inactive)
inhibition [6]: -2% (inactive)
fluorescence ratio (interference) [7]: 1 (inactive)
fold change [1, 14]: 0.972 (inactive)
fold change [1, 15]: 2.07
cell count [1, 16]: 9810
cell count [1, 17]: 10100
outcome [2]: inactive
luciferase signal [12]: 48 AU (inactive)
z-score [3]: -0.84 (inactive)

Brc1cc2c(cc1[C@H]1Nc3ccccc3[C@H]3C=CC[C@H]31)OCO2
fold change [1, 14]: 1.18 (inactive)
fold change [1, 15]: 1.55
cell count [1, 16]: 6800
cell count [1, 17]: 5750
outcome [2]: inactive
z-score [3]: -0.59 (inactive)

CC[C@H]1OC(=O)[C@H](C)C(O[C@H]2C[C@@](C)(OC)[C@@H](O)[C@H](C)O2)[C@H](C)[C@@H](OC2O[C@H](C)C[C@H](N(C)C)[C@H]2O)[C@](C)(O)C[C@@H](C)CN(C)[C@H](C)[C@@H](O)[C@]1(C)O (some centres not stated)
fold change [1, 14]: 1.06 (inactive)
fold change [1, 15]: 1.99
cell count [1, 16]: 10100
cell count [1, 17]: 9500
outcome [2]: inactive
z-score [3]: -0.895 (inactive)

CC1=C(/C=C/C(C)=C\C=C\C(C)=C\C(=O)O)C(C)(C)CCC1
survival [4]: 82.2 (inactive)
fold change [1, 14]: 0.906 (inactive)
fold change [1, 15]: 1.46
cell count [1, 16]: 5680
cell count [1, 17]: 6260
fold fluorescence [5]: 4.39 (inactive)

CCCCC/C=C\C/C=C\C/C=C\C=C\[C@@H](O)CCCC(=O)O
survival [4]: 128 (inactive)
fold change [1, 14]: 0.957 (inactive)
fold change [1, 15]: 1.24
cell count [1, 16]: 5700
cell count [1, 17]: 5960
fold fluorescence [5]: 4.16 [at 1 µM] (inactive)

CS(=O)(=O)c1ccc(-n2nc(C(F)(F)F)cc2-c2ccc(F)cc2)cc1
fold change [1, 14]: 1.12 (inactive)
fold change [1, 15]: 0.872
cell count [1, 16]: 9270
cell count [1, 17]: 8270
outcome [2]: inactive
z-score [3]: 0.62 (inactive)

Cc1nc2n(c(=O)c1CCN1CCC(c3noc4cc(F)ccc34)CC1)CCCC2O (configuration not stated)
inhibition [6]: -4% (inactive)
fluorescence ratio (interference) [7]: 1 (inactive)
fold change [1, 14]: 1.04 (inactive)
fold change [1, 15]: 0.907
cell count [1, 16]: 9980
cell count [1, 17]: 9570
outcome [2]: inactive
remaining NAD [13]: 10 nM (inactive)
z-score [3]: -0.155 (inactive)

Cc1oc(S(=O)(=O)N2CCCCC2)cc1NC(=O)Nc1ccccc1
fold change [1, 14]: 0.9 (inactive)
fold change [1, 15]: 1.24
cell count [1, 16]: 5590
cell count [1, 17]: 6210
SSMD [9]: 2.84
cell count [9]: 6950
plate-normalised HSF1 focus index [9]: 1.17 (inactive)
